A1 inh = inhibitors of the anti-apoptotic protein A1, read as caspase activation; 0.066% of 330,000 active; MEF A1-2A-BIM cells, Caspase-Glo 3/7 luminescence, 3 h; percent of clofoctol response, vehicle zero; caspase activation, % (concentration not given with the values);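 active means over half of replicate activation scores above 10%, or exactly half above 10 with the replicate mean above 10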
Mdm2 MdmX PPI = human Mdm2/MdmX binding inhibition | SaOS-2 split-luciferase Mdm2/MdmX complementation, luminescence | O15151+Q00987 | AID 485346 | inhibition, % at 8 µM | 3% of 330,000 active;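 active means inhibition of at least 50% at 8 µM in the primary screen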
Target sequence (O15151 whole entry, looked up): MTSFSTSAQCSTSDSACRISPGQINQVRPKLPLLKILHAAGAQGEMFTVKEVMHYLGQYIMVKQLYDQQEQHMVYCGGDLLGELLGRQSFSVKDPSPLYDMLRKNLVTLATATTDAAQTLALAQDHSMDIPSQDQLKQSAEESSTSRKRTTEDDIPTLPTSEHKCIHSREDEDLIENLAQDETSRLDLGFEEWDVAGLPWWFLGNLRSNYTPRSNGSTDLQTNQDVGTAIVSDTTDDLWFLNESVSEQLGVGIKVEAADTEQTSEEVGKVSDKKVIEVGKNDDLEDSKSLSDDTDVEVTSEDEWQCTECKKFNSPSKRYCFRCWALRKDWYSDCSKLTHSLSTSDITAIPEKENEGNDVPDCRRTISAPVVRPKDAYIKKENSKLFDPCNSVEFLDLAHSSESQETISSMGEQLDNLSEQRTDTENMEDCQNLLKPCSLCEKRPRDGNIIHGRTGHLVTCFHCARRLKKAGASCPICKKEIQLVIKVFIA
Target sequence (Q00987 whole entry, looked up): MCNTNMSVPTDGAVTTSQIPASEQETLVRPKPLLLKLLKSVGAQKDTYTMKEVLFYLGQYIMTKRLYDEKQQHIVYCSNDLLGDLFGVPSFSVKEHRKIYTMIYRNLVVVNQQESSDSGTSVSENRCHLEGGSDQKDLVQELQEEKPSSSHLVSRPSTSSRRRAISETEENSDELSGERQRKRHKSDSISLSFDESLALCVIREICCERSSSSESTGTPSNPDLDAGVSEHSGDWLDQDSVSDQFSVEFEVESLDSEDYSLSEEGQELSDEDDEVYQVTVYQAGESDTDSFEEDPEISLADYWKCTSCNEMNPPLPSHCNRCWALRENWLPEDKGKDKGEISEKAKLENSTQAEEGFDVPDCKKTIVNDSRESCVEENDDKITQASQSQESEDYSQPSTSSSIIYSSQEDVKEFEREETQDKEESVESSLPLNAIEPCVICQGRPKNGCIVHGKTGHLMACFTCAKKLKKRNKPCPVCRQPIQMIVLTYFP
aSyn UTR inh = 5' untranslated region of α-synuclein, MLPCN primary screen | alpha-synuclein 5'UTR reporter, inhibitor activity | inhibition, % (tested at 7.5 µM) | 0.82% of 300,000 active | AID 1813; in the data active means inhibition above about 60%;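 further: H4 neuroglioblastoma cells stably carrying SNCA 5'UTR luciferase fusion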
Beta apoptosis = blocks beta cell apoptosis. protection from apoptosis, % (no concentration beside the values). 0.8% of 300,000 active. INS-1E cytokine-induced death, ATP luminescence, 48 h; percent of positive-control rescue, neutral wells zero;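 active means Every replicate reaches about 75%, or at least half do and their mean reaches it too, limit read from the data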;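 further: higher means more ATP so stronger rescue from cytokine killing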
CSC inhib = cancer stem cell inhibition; cancer stem cell-like cells viability, luminescence; inhibition, % at 7.5 µM; 1.1% of 300,000 active; AID 2717; in the data active means inhibition above about 75%; tested in HMLE shEcad cells
Large screens that a line does not name were inactive. Compounds with a hit are over-represented: about 4.1% of the library has one in this group of screens.

C[C@H]1[C@H](C)CC[C@]2(C)CC[C@]3(C)C(=CC(=O)C4[C@@]5(C)CC[C@H](O)C(C)(C)C5CC[C@]43C)[C@H]12 (stereo partly drawn)	CSC inhib 98.2 (no result: aSyn UTR inh)
CN(Cc1ccccc1F)C(=O)COc1ccc(C(=O)c2ccccc2)cc1	none
O=C(NCCCN1CCOCC1)c1cc(S(=O)(=O)N2CCOCC2)ccc1Cl	none (no result: aSyn UTR inh)
Cc1nn(CCc2nn[nH]n2)c2nc(-c3ccc(C4CCCCC4)cc3)cc(C(F)(F)F)c12	CSC inhib 110
Cc1ccc(N=Cc2c(C)[nH]n(-c3nc4ccccc4[nH]3)c2=O)cc1	Beta apoptosis 91.9, CSC inhib 94.8
O=S(=O)(c1ccc(Cl)c(Cl)c1)c1snnc1-c1ccccc1	aSyn UTR inh 118 (no result: A1 inh, Mdm2 MdmX PPI, Beta apoptosis, CSC inhib)
COc1ccc(COCC(O)CN2CCC(CN3C(=O)c4cccc5cccc(c45)C3=O)CC2)cc1OC (stereo not drawn)	none
COc1cc(/C=N/NC(=O)c2ccc(C)nc2)cc([N+](=O)[O-])c1O	none
CCCN1CCC(NC23CC4CC(CC(C4)C2)C3)CC1	none
O=C(CNS(=O)(=O)c1ccccc1F)NNC(=O)c1ccc(Br)cc1	none (no result: A1 inh, aSyn UTR inh, Beta apoptosis, CSC inhib)
CCCCN1C(=O)/C(=C2\SC(N3CCCCC3)=NC2=O)c2ccccc21	Beta apoptosis 80
Cc1cn2c(=O)c(C(=O)NCc3ccc4c(c3)OCO4)cnc2s1	none (no result: Beta apoptosis)
CCCOc1ccc(/C=N/NC(=S)Nc2ccccc2[N+](=O)[O-])c(O)c1	aSyn UTR inh 101, Beta apoptosis 108, CSC inhib 89 (no result: Mdm2 MdmX PPI)
COc1cc(/C=N/Nc2ccc(F)cc2F)cc(OC)c1O	CSC inhib 95
O=C(NCc1ccccc1)c1onc(CS(=O)(=O)c2ccc(Cl)cc2)c1C(=O)NCc1ccccc1	none
O=C(COC(=O)Cn1cc(C(F)(F)F)ccc1=O)Nc1ccc(Br)cc1F	none (no result: A1 inh, aSyn UTR inh, Beta apoptosis, CSC inhib)
CCOc1ccc(S(=O)(=O)N(C)c2ccc(OCC(=O)Nc3nc4ccccc4s3)cc2)cc1	Beta apoptosis 92
COc1ccc(-c2ccc3c(c2)S(=O)(=O)c2cccc(C(=O)N4CCN(c5c(Cl)cncc5Cl)CC4)c2C3=O)cc1OC	none (no result: aSyn UTR inh, CSC inhib)
CCOc1cc(/C=C2/NC(=O)N(CC(=O)Nc3cccc(C)c3)C2=O)ccc1O	none
CC(=O)c1coc2c1cc(O)c1ccccc12	none
CCOC(=O)N1CCC(NC(=O)C2CCCN(Cc3nc(-c4cccc(Cl)c4)oc3C)C2)CC1 (stereo not drawn)	Beta apoptosis 78
C[C@@H]1CC[C@]2(C(=O)O)CC[C@]3(C)C(=CCC4[C@]56CC[C@@](O)(OC5)C(C)(C)C6CC[C@]43C)C2[C@H]1C (stereo partly drawn)	CSC inhib 96.1 (no result: aSyn UTR inh)
N=C(N)SCc1nc2ccccc2c(=O)n1-c1ccccc1Cl	CSC inhib 93
COc1ccc(C(C(=O)NC2CCCC2)N(C(=O)c2ccoc2C)c2ccc(C)cc2)cc1 (stereo not drawn)	none
Cc1ccc(NC(=O)Cn2nnc(-c3ccccc3NC(=O)c3cccs3)n2)cc1	aSyn UTR inh 67
CC(C)c1cc(C(C)C)c(S(=O)(=O)N2c3ccccc3[C@]3(Br)C[C@H]4C(=O)N[C@@H](Cc5ccccc5)C(=O)N4[C@H]23)c(C(C)C)c1	aSyn UTR inh 65 (no result: A1 inh, Mdm2 MdmX PPI, Beta apoptosis, CSC inhib)
CC(C)COC(=O)c1cccc2c1-c1ccccc1/C2=N\O	CSC inhib 120
Cc1ccc(NNC(=O)C(=O)N2CCCCC2)cc1	CSC inhib 112 (no result: Beta apoptosis)
COC/C=C/C1=CC2=CC(=O)C(C)(OC(=O)c3cnc4ccccc4n3)C(=O)C2=CN1c1cccc(C#N)c1 (stereo not drawn)	none
CN1/C(=C\C=N\NC(=O)c2ccc(O)cc2)C(C)(C)c2ccccc21	Beta apoptosis 113.1
COc1ccccc1CNC(=O)C(=O)NCC1CCCN1S(=O)(=O)c1cccs1 (stereo not drawn)	none
COc1ccc(-c2oc(NC(=O)CSc3ncn[nH]3)c(C#N)c2-c2ccc(OC)cc2)cc1	none
Cc1cccnc1NC(=S)NC(=O)c1cccs1	none
Cc1ccc(NC(=O)/C=C/c2ccc3c(c2)OCO3)nc1	CSC inhib 109.6
CCCCCCSc1ccc([C@H]2N[C@@](C)(C(=O)OC)[C@H]3C(=O)N(CC)C(=O)[C@@H]23)cc1	CSC inhib 78
COc1ccc(/C=C/C(=O)NC(=S)NCCc2ccc(OC)c(OC)c2)cc1	A1 inh 7.2
O=C(O)c1ccccc1N/N=C\c1ccnc2ccccc12	aSyn UTR inh 76.2
C=CCn1c(SCCC)nc2sc3c(c2c1=O)CCc1ccccc1-3	CSC inhib 83
COc1cc(NC(=O)c2ccccc2)c(OC)cc1NC(=O)Cc1ccc(C)cc1	none
OCc1ccc2c(c1)c(-c1ccc3c(c1)OCCO3)c(-c1ccccc1)n2-c1ccccc1	CSC inhib 92 (no result: aSyn UTR inh)
FC(F)Sc1ccc(NC(=S)NCc2ccccc2)cc1	none
Cc1cccc(C)c1N=Nc1c(C)cc(O)cc1C	CSC inhib 99
O=C(N/N=C/c1ccc(O)cc1)c1cc(C23CC4CC(CC(C4)C2)C3)[nH]n1	CSC inhib 79.5
